# Measured values reported in PubChem BioAssay AID540256 (National Center for Advancing Translational Sciences (NCATS), 2011).
# Out of some 300,000 compounds screened, about 3,700 (1.2%) were called active. Not shown: some 20% with an inconclusive outcome. Calls come from the whole dose curve; tested in HEK293 cells. The entries come from a sample that favours actives as a whole.
# Assay: qHTS for Inhibitors of binding or entry into cells for Lassa Virus; note: nearly all actives have a fitted effect of over 50% in size
# Settings: Lassa virus pseudotype entry inhibition, cell reporter; series mostly up to 37.9 µM; activity change, negative = inhibition: at the top concentration
# % is set by controls: 0 for no effect and ±100 for the full control effect; potency is the fitted concentration of half-maximal effect.
SMILES,"activity change, negative = inhibition",Potency
S=C(Nc1cccc(Br)c1)N1CCn2cccc2C1c1cccnc1 (stereo not drawn),,7.94 µM (active)
Cc1cc(=O)[nH]c(N/N=C/c2c(C)nn(-c3ccccc3Cl)c2Cl)n1,,11.2 µM (active)
CC(=O)Nc1cccc(NC(=O)c2c(-c3ccccc3)noc2C)c1,-0.808% (inactive),
CC(C=Cc1ccccc1)=NNS(=O)(=O)c1ccc([N+](=O)[O-])cc1,-16.9% [at 46.1 µM] (inactive),
Cc1ccc(-c2cc(C(=O)NC3CCN(Cc4ccccc4)CC3)c3ccccc3n2)cc1,11.4% [at 46.1 µM] (inactive),
Cc1ccccc1NC(=O)NNC(=O)OC(C)(C)C,-4.8% (inactive),
O=C(CSc1ncnc2sccc12)N1CCN(C(=O)c2cccs2)CC1,21.3% (inactive),
CCOc1ccc(-n2c(O)c(/C=N/Nc3nnc(C)c(=O)[nH]3)c3ccccc3c2=O)cc1,-1.29% (inactive),
C=CCN1C(=O)N(Cc2ccccc2)c2ccccc2S1(=O)=O,3.36% [at 46.1 µM] (inactive),
Cn1nnc2cc(C(=O)NCCC3=CCCCC3)ccc21,,8.91 µM (active)
Cc1ccc(S(=O)(=O)N(CC(=O)Nc2cccc([N+](=O)[O-])c2)Cc2ccc(Cl)cc2)cc1,-10.6% (inactive),
Cc1cc(C)c(NC(=O)CN2C(=O)c3cccnc3Oc3ccc(Cl)cc32)c(C)c1,20.7% [at 46.1 µM] (inactive),
COc1ccc(NC(=O)c2ccc3nc(C(C)C)oc3c2)cc1OC,16.1% [at 46.1 µM] (inactive),
Cc1cc(C)c(-c2n[nH]c3c2C(c2ccccc2F)N(CCO)C3=O)c(O)c1 (stereo not drawn),-14.4% [at 46.1 µM] (inactive),
O=C(NCc1ccc(F)cc1)c1ccc2nc(N3CCCCC3)sc2c1,12% [at 46.1 µM] (inactive),
CCOc1ccc(C(=O)CCC(=O)Nc2ccncc2)cc1,-5.97% (inactive),
O=C(NC(Nc1nc2ccc([N+](=O)[O-])cc2s1)(C(F)(F)F)C(F)(F)F)c1ccccc1,,0.92 µM (active)
CCN(CC(=O)Nc1ccccc1OC)C(=O)CC1CC2CCC1C2 (stereo not drawn),1.83% (inactive),
COc1ccc(-c2cc(-c3ccccc3)nc3c2COc2ccc(Cl)cc2-3)cc1,1.5% [at 46.1 µM] (inactive),
Cc1ccc(C(=O)NC2CCC2)cc1-c1ccc(C(=O)NCC2CC2)cc1,,11.2 µM (active)
Cc1cc(C(=O)CCl)c(C)n1CC1COc2ccccc2O1 (stereo not drawn),-4.21% (inactive),

SMILES,"activity change, negative = inhibition",Potency
CC(=O)Nc1ccc(NC(=O)CS(=O)(=O)c2cn(CC(=O)N3CCCCC3)c3ccccc23)cc1,-4.11% (inactive),
CC(=O)c1ccc(NC(=O)COc2ccccc2-c2nc(-c3ccccc3)no2)cc1,3.33% [at 46.1 µM] (inactive),
CCCCC(CCC(=O)Nc1ccc(C(=O)OCC)cc1)C(=O)O (stereo not drawn),5.08% (inactive),
O=C(/C=C/c1cccc([N+](=O)[O-])c1)OCC(=O)N1CCOCC1,-4.28% (inactive),
COc1ccc(CCNS(=O)(=O)c2cc(-c3cc(C)no3)ccc2C)cc1OC,-8% [at 46.1 µM] (inactive),
COC1=CC(=O)OC(c2ccc(OC)cc2)C1 (stereo not drawn),-0.152% [at 46.1 µM] (inactive),
CN(O)C(=S)c1ccccc1,,6.31 µM (active)
CC(=O)OCC(=O)C1(O)CCC2C3CC(C)C4=CC(=O)CCC4(C)C3C(O)CC21C (stereo not drawn),-11.5% [at 46.1 µM] (inactive),
CCOC(=O)C(C)Sc1nc2ccccc2c(=O)n1CC1CCCCC1 (stereo not drawn),-2.75% (inactive),
CCCCN1Cc2c(nc3cc(-c4ccccc4)[nH]n3c2=O)C1=O,7.74% (inactive),
CC(C)OC(=O)c1ccc(NCc2cc(O)ccc2O)cc1Cl,,10 µM (active)
Cc1ccc(NC(=O)c2ccc(CSc3ncnc4nc[nH]c34)cc2)c(C)c1,,17.8 µM (active)
C=C(C)COc1ccc(-c2n[nH]c(C)c2-c2ccccc2)c(O)c1,,1.78 µM (active)
COc1ccccc1N1CCN(c2nc(C)cc(=O)[nH]2)CC1,3.38% [at 46.1 µM] (inactive),
CN(c1ccccc1)S(=O)(=O)c1ccc(Cl)c(C(=O)OCC(N)=O)c1,0.528% (inactive),
COc1cccc(C=CC(=O)C=CC=Cc2ccccc2)c1,8.13% [at 46.1 µM] (inactive),
Cc1ccc2c(=O)cc(C(=O)Nc3sc4c(c3C(=O)NCc3cccnc3)CCCC4)oc2c1,-15.3% [at 46.1 µM] (inactive),
CC1=CC(C)(C)Nc2ccc(OC(=O)CN3C(=O)C4CCCCC4C3=O)cc21 (stereo not drawn),-6.89% (inactive),
O=[N+]([O-])c1ccc(C=Nc2ccc(Cl)cc2Cl)s1,,16.4 µM (active)
Cc1ccccc1N1CC(C(=O)Nc2nnc(SCCC3OCCO3)s2)CC1=O (stereo not drawn),-10.4% (inactive),
CCc1ccc(NS(=O)(=O)c2ccc3[nH]cc(C(=O)NCCc4cccc(C)c4)c(=O)c3c2)cc1,11.7% [at 46.1 µM] (inactive),

SMILES,"activity change, negative = inhibition",Potency
Cc1cc(C)c(S(=O)(=O)NCC(c2ccc3c(c2)OCO3)N2CCOCC2)c(C)c1 (stereo not drawn),-16.8% (inactive),
O=C(Nc1c(Br)cc2c(c1Br)Cc1ccccc1-2)C(F)(F)F,-2.97% [at 46.1 µM] (inactive),
Cc1ccc2nc(NC(=O)C3CSC4(C)CCC(=O)N34)sc2c1 (stereo not drawn),16.4% (inactive),
CCOC(=O)c1csc(CCNC(=O)c2oc3c(Cl)cc(C)cc3c2C)n1,6.59% (inactive),
CC(C)(C)OC(=O)NNc1c2ccccc2nc2ccccc12,,12.6 µM (active)
COc1ccccc1NS(=O)(=O)c1ccc(C(=O)N2CCN(c3ccccc3O)CC2)cc1,-21.8% (inactive),
CCOC(=O)C1CCCN(C(=O)C2CCN(S(=O)(=O)c3ccc(Cl)c(C(F)(F)F)c3)CC2)C1 (stereo not drawn),-19.3% (inactive),
CCOC(=O)C1CCCN(C(=O)c2sc3nc(C)nc(N4CCOCC4)c3c2C)C1 (stereo not drawn),0.0096% (inactive),
Cc1cccc(C(=O)Nc2nnc(Cc3c[nH]c4ccccc34)s2)c1,0.566% (inactive),
CCCC1CCC(=NNC(=S)NCCc2ccccc2)CC1 (stereo not drawn),,10 µM (active)
CCc1ccc(NC(=O)CN2CCC(C(=O)c3ccc(OC)cc3)CC2)cc1,4.84% [at 46.1 µM] (inactive),
Cc1ccc(S(=O)(=O)N2CCCCC2)cc1C(=O)N(C)CC(=O)Nc1cccc(F)c1,-0.12% (inactive),
CCC[C@@H]1C[C@@]1(CCC)[C@@H](NC(=O)c1ccccc1)c1ccc(C(=O)OC)cc1,0.512% (inactive),
Cc1ccc(NC(=O)CSc2nn3c(=O)c(C)nnc3s2)cc1Cl,13.1% (inactive),
O=C(Cn1cnc2ccccc2c1=O)NNC(=O)c1ccccc1F,19.1% (inactive),
Cc1cccc(N2CCN(C(=O)Cn3ncc4c5ccccc5n(C)c4c3=O)CC2C)c1 (stereo not drawn),8.45% [at 46.1 µM] (inactive),
Cc1cc(C)c2nc(NC(=O)c3ccc4c(c3)OCO4)sc2c1,-1.22% (inactive),
O=C(CSc1nc2ccccc2c(=O)n1CCCO)N1CCc2ccccc21,-14.5% (inactive),
Cc1ccc(OCC(=O)N/N=C/c2ccncc2)cc1,-13.7% (inactive),
N#CCc1c[nH]c2ccc([N+](=O)[O-])cc12,17.9% [at 46.1 µM] (inactive),
Cc1c(C)n(Cc2ccc(Cl)cc2)c2ccc(C(=O)NCCc3ccc(S(N)(=O)=O)cc3)cc12,-15% [at 46.1 µM] (inactive),
